This is an account of results in PubChem BioAssay.

Assay [1] concerns Human papillomavirus type 1a protein E7 (residues 44-93). The experiment in a line: HPV1a E7 fragment binders on microarrays, primary screen, biochemical, small-molecule microarray, residues 44-93, 635 nm fluorescence (AID 1108).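 Also: E7 fragment applied at 1 µg/mL in TBST for 1 h at 4 C; score combines spot fluorescence with its signal to noise ratio.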 Conditions: small-molecule microarray binding, fluorescence 635 nm; higher = more signal.
A short description of assay [2]: modulators of HCV replicon luciferase signal, primary screen, HCV replication inhibitor project, Huh7 cells, luciferase reporter (AID 1109).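 Also: huh7 hepatoma cells harbouring a luciferase neomycin HCV replicon reporter; luciferase luminescence as measure of HCV replicon replication; test concentration not given here.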 The note with it: 48 h, higher = more signal. (In general: Replicon systems follow genome replication, usually without infectious particles.)
Assay [3] concerns the target Left-right determination factor 2 (Homo sapiens) (UniProt O00292). Briefly: LEFTY2 binders on small-molecule microarrays, primary screen, biochemical, small-molecule microarray, 635 nm fluorescence scan (AID 1110). Conditions: LEFTY2 binding, higher = more signal.
The target in assay [4] is Calmodulin-1 (Homo sapiens) (UniProt P0DP23). The experiment in a line: CALM1 binders on microarrays, EGTA buffer, profiling panel, biochemical, small-molecule microarray, Cy5-labelled CALM1 (AID 1111).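 Also: labelled calmodulin applied in Tris saline Tween buffer holding calcium plus EGTA and DTT.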 The note with it: Cy5-CALM1 binding fluorescence, higher = more signal.
The target is the same in assay [5]. Briefly: calcium-bound CALM1 binders on microarrays, profiling panel, artefact control for SMM control-protein annotation, biochemical, small-molecule microarray, Cy5-labelled CALM1, plus calcium (AID 1112).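 Also: score merges spot fluorescence with signal to noise from triplicate slides.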 The note with it: Cy5-CALM1 binding fluorescence, higher = more signal.
The nature of assay [6]: small-molecule microarray binders of probe aWnt5a, primary screen, biochemical, biotinylated probe, 635/667 nm fluorescence (AID 1113).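 Also: score merges 667 nm fluorescence intensity with signal-to-noise per printed feature.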 The note with it: higher = more signal.
Assay [7] in a line: small-molecule microarray binders of probe aShh, primary screen, biochemical, biotinylated probe, 635/667 nm fluorescence (AID 1114).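 Also: probe is biotin-labelled aShh protein from a stem cell growth factor screen; measures binding of labelled protein to compounds printed on the slide; score merges feature fluorescence at 667 nm with signal-to-noise.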 Conditions: higher = more signal.
A short description of assay [8]: small-molecule microarray binders of probe aNog, primary screen, biochemical, biotinylated probe, 635/667 nm fluorescence (AID 1115).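 Also: probe is biotinylated aNog protein used at 0.15 µg/mL for 1 h at 4 C; z-score combines 667 nm fluorescence of each spot with its signal to noise.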 The note with it: higher = more signal.
For assay [9], the target named is Torsin-1A-interacting protein 1 (Homo sapiens) (UniProt Q5JTV8). Briefly: LAP1 binders from COS7 cell lysate, primary screen, small-molecule microarray, 635/667 nm fluorescence (AID 1116). Conditions: COS7-hLAP1 lysate binding, 635 nm fluorescence, higher = more signal.
Assay [10] addresses Alpha-bungarotoxin (Bungarus multicinctus) (UniProt P60615). The experiment in a line: alpha-bungarotoxin binders on microarray, profiling panel, artefact control for SMM control protein annotation, biochemical, small-molecule microarray, Alexa647 label, 635/667 nm fluorescence (AID 1117). The note with it: alpha-BTX-A647 binding fluorescence, higher = more signal.
The next assay deals with Albumin (Bos taurus) (UniProt P02769). Briefly: bovine serum albumin binders on microarray, profiling panel, artefact control for SMM control protein annotation, biochemical, small-molecule microarray, Alexa647 label, 635/667 nm fluorescence (AID 1118).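 Also: score merges 667 nm emission intensity and signal-to-noise per printed compound spot.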 Conditions: BSA-A647 binding, fluorescence 635 nm, higher = more signal.
The nature of assay [11]: small-molecule microarray binders of probe aXIP, primary screen, biochemical, NeuroSMM set, 635/667 nm fluorescence (AID 1119).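 Also: probe is the protein aXip251-270 applied at 1 µg/mL to compound-printed slides; binding of probe to printed compounds measured as 667 nm fluorescence plus signal to noise.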 Conditions: higher = more signal, called active from +8 up or from −8 down.
Assay [12] is described as follows: small-molecule binders of probe aNOTCH3, primary screen, biochemical, small-molecule microarray, 635/667 nm fluorescence (AID 1120).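 Also: probe is a biotin-tagged antibody raised against NOTCH3 rather than NOTCH3 protein; score merges spot fluorescence near 667 nm with spot signal to noise.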 The note with it: higher = more signal.
A short description of assay [13]: small-molecule binders of probe aNOTCH2, primary screen, biochemical, small-molecule microarray, 635/667 nm fluorescence (AID 1121).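 Also: score merges feature fluorescence read at 667 nm with its signal to noise.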 The note with it: higher = more signal.
Assay [14] addresses Carbonic anhydrase 2 (Homo sapiens) (UniProt P00918). The experiment in a line: CAII small-molecule binders, profiling panel, biochemical, small-molecule microarray, Alexa647-labelled CAII (AID 1122). The note with it: CAII-A647 binding fluorescence, higher = more signal.
Assay [15] in a line: COS7 lysate on small-molecule microarray, probe aHis, 635 nm (AID 1123).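 Also: z-score combines 667nm fluorescence intensity with signal-to-noise per printed compound spot.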 The note with it: COS7 cell lysate, fluorescence, higher = more signal.
Assay [16] can be described thus: compound binding in COS7 lysate, probe aLAP1, primary screen, cell lysate, small-molecule microarray (AID 1124).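 Also: lysate comes from COS7 cells expressing LAP1 and is applied at 0.3 µg/mL; score merges spot fluorescence near 667 nm with signal-to-noise over triplicate slides.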 Conditions: probe aLAP1, fluorescence, higher = more signal.
The next assay concerns Sam68 (KHDRBS1). Briefly: Sam68 small-molecule binders, primary screen, biochemical, small-molecule microarray, 635 nm fluorescence (AID 1125).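 Also: score merges 667 nm channel intensity with signal to noise over triplicate slides.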 The note with it: small-molecule microarray binding, higher = more signal.
Assay [17] relates to Chordin-like protein 2 (CHRDL2). Briefly: CHRDL2 small-molecule binders, primary screen, biochemical, small-molecule microarray, 635 nm fluorescence (AID 1126).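 Also: printed compound slides probed with Chrdl2 protein at 4 µg/mL for 1 h at 4 C; score merges 667 nm emission intensity with signal to noise over three replicate slides.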 The note with it: small-molecule microarray binding, fluorescence 635 nm; higher = more signal.
Assay [18] concerns the target Concanavalin-A (Canavalia ensiformis) (UniProt P02866). Briefly: ConA small-molecule binders, primary screen, artefact control for SMM control protein annotation, biochemical, small-molecule microarray, Alexa647 label, 635 nm (AID 1127).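 Also: z combines 667 nm emission intensity with signal-to-noise across three replicate slides.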 Conditions: ConA-A647 binding fluorescence, higher = more signal.

Active and inactive are the calls of the source.

Torsin-1A-interacting protein 1 (Homo sapiens), sequence (Q5JTV8 whole entry, looked up): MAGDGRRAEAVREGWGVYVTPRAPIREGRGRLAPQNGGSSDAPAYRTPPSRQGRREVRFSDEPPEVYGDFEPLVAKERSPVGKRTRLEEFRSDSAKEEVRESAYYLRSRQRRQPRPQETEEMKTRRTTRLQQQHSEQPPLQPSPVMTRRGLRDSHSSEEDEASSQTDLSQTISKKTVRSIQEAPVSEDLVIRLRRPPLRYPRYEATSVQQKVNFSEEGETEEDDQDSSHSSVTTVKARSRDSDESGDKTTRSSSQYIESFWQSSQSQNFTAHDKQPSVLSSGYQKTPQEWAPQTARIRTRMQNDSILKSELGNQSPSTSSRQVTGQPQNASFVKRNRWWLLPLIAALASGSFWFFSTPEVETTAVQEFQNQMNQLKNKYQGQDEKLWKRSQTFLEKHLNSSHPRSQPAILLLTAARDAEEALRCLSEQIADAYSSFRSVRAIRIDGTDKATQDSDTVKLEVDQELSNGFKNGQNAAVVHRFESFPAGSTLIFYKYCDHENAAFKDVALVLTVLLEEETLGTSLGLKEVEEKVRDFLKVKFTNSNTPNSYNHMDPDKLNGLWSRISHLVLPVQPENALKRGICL
Left-right determination factor 2 (Homo sapiens), sequence (O00292 whole entry, looked up): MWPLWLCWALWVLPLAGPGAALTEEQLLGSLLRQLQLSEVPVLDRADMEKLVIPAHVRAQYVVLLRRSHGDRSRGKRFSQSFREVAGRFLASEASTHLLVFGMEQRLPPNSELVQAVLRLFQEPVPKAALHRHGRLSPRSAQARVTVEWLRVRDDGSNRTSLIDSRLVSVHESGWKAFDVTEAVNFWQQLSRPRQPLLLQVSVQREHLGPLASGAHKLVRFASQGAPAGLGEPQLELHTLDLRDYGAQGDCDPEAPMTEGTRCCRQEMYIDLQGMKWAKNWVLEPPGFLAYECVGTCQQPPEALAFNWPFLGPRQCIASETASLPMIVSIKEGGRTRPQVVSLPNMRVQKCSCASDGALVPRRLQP
Albumin (Bos taurus), sequence (P02769 whole entry, looked up): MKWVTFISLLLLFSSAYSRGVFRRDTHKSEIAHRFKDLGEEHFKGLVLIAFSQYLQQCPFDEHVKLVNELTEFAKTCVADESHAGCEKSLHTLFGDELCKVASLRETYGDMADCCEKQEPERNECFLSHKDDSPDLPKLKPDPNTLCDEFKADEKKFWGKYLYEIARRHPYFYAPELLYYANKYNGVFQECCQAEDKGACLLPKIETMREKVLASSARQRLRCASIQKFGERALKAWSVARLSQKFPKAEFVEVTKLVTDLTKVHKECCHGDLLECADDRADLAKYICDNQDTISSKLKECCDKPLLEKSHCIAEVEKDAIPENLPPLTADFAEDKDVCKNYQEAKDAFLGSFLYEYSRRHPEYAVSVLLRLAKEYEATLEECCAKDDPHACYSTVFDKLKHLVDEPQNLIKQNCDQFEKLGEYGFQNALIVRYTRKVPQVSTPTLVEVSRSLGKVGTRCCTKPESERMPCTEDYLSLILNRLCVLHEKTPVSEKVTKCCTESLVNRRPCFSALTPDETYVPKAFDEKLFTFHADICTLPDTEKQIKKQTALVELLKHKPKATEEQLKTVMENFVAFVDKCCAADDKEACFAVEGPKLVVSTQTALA
Concanavalin-A (Canavalia ensiformis), sequence (P02866 whole entry, looked up): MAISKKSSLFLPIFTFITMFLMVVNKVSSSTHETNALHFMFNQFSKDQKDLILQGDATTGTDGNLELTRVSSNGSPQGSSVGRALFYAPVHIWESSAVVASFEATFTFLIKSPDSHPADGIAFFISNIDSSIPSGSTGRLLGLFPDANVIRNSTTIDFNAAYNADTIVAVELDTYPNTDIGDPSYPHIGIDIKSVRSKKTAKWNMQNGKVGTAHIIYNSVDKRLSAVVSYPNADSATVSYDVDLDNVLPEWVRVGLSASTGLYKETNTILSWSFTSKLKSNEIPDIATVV
Alpha-bungarotoxin (Bungarus multicinctus), sequence (P60615 whole entry, looked up): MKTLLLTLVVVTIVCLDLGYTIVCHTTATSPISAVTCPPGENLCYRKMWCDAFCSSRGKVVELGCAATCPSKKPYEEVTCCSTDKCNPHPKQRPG

Turning to `CN(C)C(=O)[C@@]1(CCC(=O)OC(C)(C)C)N=C(c2ccc(OCCCO)cc2)O[C@H]1c1ccccc1N=[N+]=[N-]`, the composite z-score worked out at 1.54 in assay [1]; 0.494 in assay [3]; 1.61 in [4]; 0.727 in assay [5]; 0.0839 in [6]; 0.246 in assay [7]. The composite z-score was 0.948 in assay [8]; 2.15 in assay [9]; 2.63 in assay [10]; 1.03 with Albumin (Bos taurus); 0.315 in [12]; -0.0129 in assay [13]. Moreover, the composite z-score in assay [14] was 0.812; in assay [15], 3.31; in assay [16] it was 1.25; in the assay on Sam68 (KHDRBS1), 1.3; in [17], -0.18; in assay [18], 1.11. Besides, the z-score in assay [2] is 1.58. In [11], the composite Z-score was 0.0421 (inactive).
As for `CCOC(=O)C[C@H]1[C@H](OC(=O)Cc2ccc3c(c2)OCO3)[C@@H](NC(=O)c2ccccc2)c2cc(OCCCO)ccc2N1C(=O)c1ccc2ccccc2n1`, the composite z-score in [1] is 0.594; in assay [3], 0.11; in [4], 0.481; in assay [5], -0.455; in [6], -0.152; in assay [7] it was 0.172. Further, the composite z-score in assay [8] was -0.0675; in assay [9], 0.761; in [10], -0.055; in the assay with Albumin (Bos taurus), 0.645; in assay [12] it was -0.226; in assay [13] it was -0.147. Besides, the composite z-score in assay [14] was 0.08; in [15], 0.526; in [16] it was -0.145; with Sam68 (KHDRBS1) it was 0.679; in assay [17] it was 0.127; in assay [18] it was 1.1. In assay [2], this molecule showed a z-score of 0.173. Also, the composite Z-score in assay [11] is 0.375 (inactive).
In the case of `COC(=O)c1c(CC[C@@H](CO)NC(=O)N[C@@H](C)Cn2cc(C3(O)CCCC3)nn2)oc(C(C)=O)c1C(=O)OC`, the composite z-score in assay [1] is 0.467; in [3] it was 0.0541; in assay [4] it was -0.186; in [5], -0.467; in [6] it was -0.0758; in [7], -0.0709. In addition, the composite z-score in assay [8] is -0.368; in assay [9] it was 0.711; in [10], 0.282; in the assay with Albumin (Bos taurus), 0.815; in [12], 0.276; in assay [13] it was -0.204. In addition, the composite z-score in assay [14] is 0.672; in [15], 2.66; in assay [16], 0.0377; with Sam68 (KHDRBS1) it was 0.481; in assay [17], -0.425; in assay [18] it was 0.484. The molecule also yielded a z-score in assay [2] of 0.884. Moreover, the composite Z-score in assay [11] is 0.42 (inactive).
In the case of `CC(C)NC(=O)[C@@]1(Cc2ccccc2I)c2ccccc2C(=O)N(Cc2ccccc2C(F)(F)F)[C@H]1c1ccc(CO)cc1`, the composite z-score in assay [1] was -0.358; in assay [3] it was -0.0083; in [4] it was 0.503; in assay [5] it was 0.377; in assay [6], -0.096; in [7], -0.012. The composite z-score in assay [8] is 0.647; in assay [9], 0.506; in assay [10], 0.565; with Albumin (Bos taurus), 0.263; in assay [12], 0.059; in assay [13], 0.0509. Moreover, the composite z-score in assay [14] was determined as 0.71; in assay [15], 1.47; in [16], 0.896; with Sam68 (KHDRBS1), 0.63; in [17], 0.107; in assay [18], 0.548. In assay [2], this molecule gave a z-score of -1.47. For the same molecule, in assay [11], the composite Z-score was 0.0307 (inactive).
With `O=C1C2C=CC(C(O)c3ccccn3)N(Nc3ccccc3)C2C(=O)N1c1ccccc1` (stereo not given), the composite z-score in [1] is 0.132; in [3], -0.136; in assay [4], 0.167; in [5], -0.0451; in [6], -0.0758; in [7] it was -0.291. Besides, the composite z-score is 0.0373 in assay [8]; 0.529 in assay [9]; 0.31 in [10]; 1.03 with Albumin (Bos taurus); -0.0026 in assay [12]; -0.0995 in assay [13]. Also, the composite z-score in assay [14] is 0.824; in [15], 0.696; in [16], -0.247; with Sam68 (KHDRBS1) it was -0.419; in assay [17] it was -0.493; in assay [18], 0.36. In [2], this molecule returned a z-score of 0.819. Moreover, the composite Z-score in assay [11] is 0.959 (inactive).
Regarding `COC(=O)[C@@]1(Cc2ccccc2)[C@H]2c3cc(C(=O)N4CCCC4)n(Cc4ccc(OC(F)(F)F)cc4)c3C[C@H]2CN1C(=O)c1ccccc1`, the composite z-score in assay [1] is 1.41; in [3], -0.782; in [4], 2.31; in assay [5], 1.41; in [6], 0.583; in assay [7] it was 1.12. Besides, the composite z-score in assay [8] amounted to 1.69; in assay [9] it was 0.867; in [10], 1.35; in the assay with Albumin (Bos taurus), 0.963; in assay [12] it was 0.772; in assay [13], 0.509. For the same molecule, the composite z-score in [14] is 0.461; in [15], 2.44; in assay [16], 0.498; in the assay with Sam68 (KHDRBS1), 1.31; in assay [17] it was -0.488; in [18] it was 1.16. Besides, the z-score in assay [2] was -1.95. Moreover, the composite Z-score in [11] was -0.56 (inactive).
